Structures are written as SMILES.

The assay in a line: High-throughput drug toxicity screening in the BPDCN cell line Cal-1 (AID 1224825). To be noted: Cal-1 BPDCN cell viability, qHTS; at 45.8 µM (top of the series) unless noted. The text has this:
Blastic plasmacytoid dendritic cell neoplasm (BPDCN) is a rare, aggressive and largely incurable hematologic malignancy originating from plasmacytoid dendritic cells (pDCs). Although an initial response to chemotherapy is common, BPDCN prognosis is extremely poor and most patients relapse with drug-resistant disease leading to a median overall survival of ~1 year after diagnosis. To explore novel potential therapeutic strategies in BPDCN, we performed a high-throughput drug toxicity screening in BPDCN cell liens, using of a library of 1,912 small molecules, enriched for compounds that are either approved or in early stages of development for cancer therapy.
A total of 500 exponentially growing Cal-1 cells were seeded per well in 5 uL of media (RPMI + Glutamine, without phenol red plus10% FBS and 1X Pen/Strep) into 1536-well solid white high base tissue culture treated Greiner One Bio Plates (789173-F), using a multidrop combi dispenser and a small sterile cassette. Compounds and controls totaling 23nL per well (negative control DMSO and positive control 9.2 uM Bortezomib-final) were immediately added to the plates using a 1536 head pin tool from Kalypsys. The plates were then covered with stainless steel gasket lids from Kalypsys and incubated for 48 hours at 37C under 95% relative humidity with 5% CO2. After 48 hours, the plates were removed and allowed to reach room temperature before 3 uL of Cell Titer Glo reagent (Promega) were added using an Aurora Flying Reagent Dispenser Bioraptor. The plates were then spun at 1000 rpms to remove bubbles and incubated for 15 minutes at room temperature before reading on a ViewLux using a luminescent filter with a 10 second exposure. The relative luciferase units were used to calculated percent activity using DMSO as 100% and Bortezomib as 0%.
In the case of `CN1C(=O)COc2c(C(=O)NC3CN4CCC3CC4)cc(Cl)cc21` (stereo not drawn), the viability (% of control) came to 120%.
For the compound `CC(C)c1cccc(C(C)C)c1O`, the viability (% of control) worked out at 113%.
Under `O=P1(N(CCCl)CCCl)NCCCO1` (stereo not drawn) stands 104%; under `C[C@](O)(CS(=O)(=O)c1ccc(F)cc1)C(=O)Nc1ccc(C#N)c(C(F)(F)F)c1`, 5.28%.
Under `CC(NC(C)(C)C)C(=O)c1cccc(Cl)c1` (stereo not drawn) stands 97.9%.
With `C[C@]12CCC(=O)C=C1CC[C@@H]1[C@H]3CC[C@](C)(O)[C@@]3(C)CC[C@@H]12` the figure was 93.9% [at 92.2 µM]; with `C[C@]12CC[C@H]3[C@@H](CC[C@@]45O[C@H]4C(O)=C(C#N)C[C@]35C)[C@H]1CC[C@H]2O`, 51.6%.
Consider `COc1cc(OC)c(OC)cc1C=O`, for which the viability (% of control) amounted to 98.8%.
Under `CN1C(=O)CCS(=O)(=O)C1c1ccc(Cl)cc1` (stereo not drawn) stands 112%.
For `CC(C)C[C@H](CN)CC(=O)O`, the viability (% of control) came to 132%.
With `C[C@]12CC[C@@H]3c4ccc(OC(=O)N(CCCl)CCCl)cc4CC[C@H]3[C@@H]1CC[C@@H]2OP(=O)(O)O` the figure was 82.9%.
Take `O=C(O)CCCc1ccc(N(CCCl)CCCl)cc1`: the viability (% of control) stood at 11.8%.
With `CCC1(c2ccc(N)cc2)CCC(=O)NC1=O` (stereo not drawn) the figure was 111%.

(Values after PubChem BioAssay (NCATS).)
